Data on nine sequences can be found in article PMC7862700, “An all-to-all approach to the identification of sequence-specific readers for epigenetic DNA modifications on cytosine”.

Test in all cases: DAPPL (digital affinity profiling via proximity ligation, sequencing); 10 mM Tris-HCl pH 7.5, 50 mM NaCl, 1 mM DTT, 4% glycerol, room temperature, 30 min; GST-TFs on glutathione beads, 16-mer random dsDNA library, 0.1% formaldehyde crosslink after washing; high values mean tight binding
What all share (conditions): protein: recombinant; tags: N-terminal GST; dsDNA, one strand shown

One assay has as its target T1, FLI1 (Homo sapiens, UniProt Q01543 1-452).
T1 sequence: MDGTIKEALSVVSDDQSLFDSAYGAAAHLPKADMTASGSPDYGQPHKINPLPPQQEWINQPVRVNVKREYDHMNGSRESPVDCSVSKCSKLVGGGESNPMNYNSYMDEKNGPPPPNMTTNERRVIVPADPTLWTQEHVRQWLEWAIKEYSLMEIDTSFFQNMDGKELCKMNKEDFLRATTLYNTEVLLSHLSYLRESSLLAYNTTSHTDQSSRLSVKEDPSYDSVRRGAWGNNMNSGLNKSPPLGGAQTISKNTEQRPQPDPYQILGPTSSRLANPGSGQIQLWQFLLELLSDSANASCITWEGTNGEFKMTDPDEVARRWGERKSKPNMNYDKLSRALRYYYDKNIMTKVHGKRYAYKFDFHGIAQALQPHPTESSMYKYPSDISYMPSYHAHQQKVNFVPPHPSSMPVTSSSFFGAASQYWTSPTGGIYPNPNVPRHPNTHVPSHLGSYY
In a few lines: (§1)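 Pools were built from human transcription factors expressed in yeast as GST fusions, captured on glutathione beads and DNA-barcoded, along with a tag-only sample. Incubation with 200 nmole of a 16-mer random double-stranded DNA library lasted 30 min at room temperature in Tris/NaCl/DTT/glycerol buffer, and was followed by washing, 0.1% formaldehyde crosslinking, proximity ligation, PCR amplification and Illumina NextSeq500 sequencing. Binding signal is the quotient of each hexamer's read frequency for a factor and its frequency for the tag-only sample.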

In the next assay the target is T2, ELK1 (Homo sapiens, UniProt P19419 1-428).
T2 sequence: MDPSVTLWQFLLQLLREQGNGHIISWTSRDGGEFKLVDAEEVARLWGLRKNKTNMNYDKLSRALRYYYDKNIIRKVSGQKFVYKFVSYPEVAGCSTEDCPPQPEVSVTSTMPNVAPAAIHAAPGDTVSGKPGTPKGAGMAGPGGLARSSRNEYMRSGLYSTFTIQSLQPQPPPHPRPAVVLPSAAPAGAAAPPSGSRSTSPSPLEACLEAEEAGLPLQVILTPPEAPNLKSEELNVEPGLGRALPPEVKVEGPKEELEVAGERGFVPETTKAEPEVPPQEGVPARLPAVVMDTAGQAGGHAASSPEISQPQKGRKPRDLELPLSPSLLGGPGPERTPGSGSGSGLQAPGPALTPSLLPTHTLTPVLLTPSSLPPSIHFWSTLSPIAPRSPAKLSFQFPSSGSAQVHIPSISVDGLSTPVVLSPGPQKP
In a few lines:
as §1

The next assay addresses T3, GABPA (Homo sapiens, UniProt Q06546 1-454).
T3 sequence: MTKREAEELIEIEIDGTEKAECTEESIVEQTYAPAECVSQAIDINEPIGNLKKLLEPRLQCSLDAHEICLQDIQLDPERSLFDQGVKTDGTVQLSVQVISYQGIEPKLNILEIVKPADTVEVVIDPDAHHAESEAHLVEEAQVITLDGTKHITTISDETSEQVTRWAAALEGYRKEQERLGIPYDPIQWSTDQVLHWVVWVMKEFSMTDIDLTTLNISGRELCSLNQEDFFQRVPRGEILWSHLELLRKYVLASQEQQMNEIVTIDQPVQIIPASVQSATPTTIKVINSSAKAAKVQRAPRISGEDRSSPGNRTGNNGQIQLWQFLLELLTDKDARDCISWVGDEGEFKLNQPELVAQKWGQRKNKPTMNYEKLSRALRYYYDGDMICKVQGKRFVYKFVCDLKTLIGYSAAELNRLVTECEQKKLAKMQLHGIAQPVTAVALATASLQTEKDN
In a few lines:
as §1

In another assay the target is T4, ERG (Homo sapiens, UniProt P11308 1-479).
T4 sequence: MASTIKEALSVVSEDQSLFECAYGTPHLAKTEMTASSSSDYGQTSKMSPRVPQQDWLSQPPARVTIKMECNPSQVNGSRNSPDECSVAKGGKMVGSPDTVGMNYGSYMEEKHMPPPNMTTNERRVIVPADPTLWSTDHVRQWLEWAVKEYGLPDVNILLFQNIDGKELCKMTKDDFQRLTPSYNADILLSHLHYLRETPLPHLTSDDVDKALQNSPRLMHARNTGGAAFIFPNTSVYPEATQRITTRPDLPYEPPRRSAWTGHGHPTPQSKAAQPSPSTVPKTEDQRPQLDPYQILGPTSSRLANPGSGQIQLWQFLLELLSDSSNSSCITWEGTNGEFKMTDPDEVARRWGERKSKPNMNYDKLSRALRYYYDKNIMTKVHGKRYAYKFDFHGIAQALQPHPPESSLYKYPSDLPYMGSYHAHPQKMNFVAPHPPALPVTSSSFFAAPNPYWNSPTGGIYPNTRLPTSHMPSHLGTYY
In a few lines:
as §1

The next assay deals with ELF1 (Homo sapiens, UniProt P32519 1-619). In a few lines:
as §1

The next assay has as its target T5, EHF (Homo sapiens, UniProt Q9NZC4 1-300).
T5 sequence: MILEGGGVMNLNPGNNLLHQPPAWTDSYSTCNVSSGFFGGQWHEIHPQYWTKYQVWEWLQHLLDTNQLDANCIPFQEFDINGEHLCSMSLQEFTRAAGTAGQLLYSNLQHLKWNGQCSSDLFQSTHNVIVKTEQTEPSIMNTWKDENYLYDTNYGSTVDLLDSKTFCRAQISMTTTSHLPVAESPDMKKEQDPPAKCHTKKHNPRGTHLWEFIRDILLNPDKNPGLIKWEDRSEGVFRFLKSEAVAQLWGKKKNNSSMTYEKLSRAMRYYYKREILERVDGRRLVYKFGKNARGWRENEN
Put shortly: as §1

For a further assay, the target named is SPI1 (Homo sapiens, UniProt P17947 1-270). Put shortly: as §1
The target of the next assay is SPIB (Homo sapiens, UniProt Q01892 1-262). In a few lines: as §1
Chain of SPIB (Q01892 whole entry): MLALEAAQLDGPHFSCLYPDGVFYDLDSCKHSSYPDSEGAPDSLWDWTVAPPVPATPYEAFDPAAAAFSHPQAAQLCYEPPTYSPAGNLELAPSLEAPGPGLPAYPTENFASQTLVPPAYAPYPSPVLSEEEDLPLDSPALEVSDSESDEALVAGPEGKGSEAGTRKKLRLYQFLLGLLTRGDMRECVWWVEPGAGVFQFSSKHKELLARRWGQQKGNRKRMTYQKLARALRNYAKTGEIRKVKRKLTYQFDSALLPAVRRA
The target in another assay is T6, ELK3 (Homo sapiens, UniProt P41970 1-407).
T6 sequence: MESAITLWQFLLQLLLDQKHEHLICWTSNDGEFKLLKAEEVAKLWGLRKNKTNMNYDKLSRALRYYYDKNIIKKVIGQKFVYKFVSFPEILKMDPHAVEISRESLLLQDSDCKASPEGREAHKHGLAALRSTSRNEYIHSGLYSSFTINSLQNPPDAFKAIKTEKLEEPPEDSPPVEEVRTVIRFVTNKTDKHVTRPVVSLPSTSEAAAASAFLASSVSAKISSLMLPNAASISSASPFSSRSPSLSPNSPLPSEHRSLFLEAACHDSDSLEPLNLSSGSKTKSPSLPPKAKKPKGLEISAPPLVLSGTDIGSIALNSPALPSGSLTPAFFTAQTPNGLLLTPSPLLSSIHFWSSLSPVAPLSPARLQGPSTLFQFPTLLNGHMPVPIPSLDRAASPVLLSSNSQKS
Put shortly:
as §1

Chain of ELF1 (P32519 whole entry): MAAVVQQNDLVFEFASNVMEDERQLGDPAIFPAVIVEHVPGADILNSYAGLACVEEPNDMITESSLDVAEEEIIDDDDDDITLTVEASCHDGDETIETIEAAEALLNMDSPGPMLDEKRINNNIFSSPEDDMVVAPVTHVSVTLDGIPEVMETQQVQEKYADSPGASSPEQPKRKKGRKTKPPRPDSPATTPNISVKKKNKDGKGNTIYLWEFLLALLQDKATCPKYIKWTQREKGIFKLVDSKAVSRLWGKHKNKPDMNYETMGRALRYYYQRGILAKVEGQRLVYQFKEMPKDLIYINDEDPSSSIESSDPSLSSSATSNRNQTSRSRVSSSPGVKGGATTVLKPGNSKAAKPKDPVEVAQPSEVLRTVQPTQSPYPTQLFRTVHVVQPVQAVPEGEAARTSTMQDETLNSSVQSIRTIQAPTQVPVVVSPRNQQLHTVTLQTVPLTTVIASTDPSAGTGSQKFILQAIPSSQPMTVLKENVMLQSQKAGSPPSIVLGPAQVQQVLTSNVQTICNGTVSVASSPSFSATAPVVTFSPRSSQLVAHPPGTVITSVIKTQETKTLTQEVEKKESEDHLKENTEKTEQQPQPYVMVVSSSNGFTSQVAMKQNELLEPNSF

On to GTTTAA, for which the binding signal with FLI1 is 1.19 fold enrichment (6-mer frequency, TF over GST control); with ELK1, 1.19 fold enrichment (6-mer frequency, TF over GST control); with GABPA, 1.13 fold enrichment (6-mer frequency, TF over GST control); with ERG it was 1.13 fold enrichment (6-mer frequency, TF over GST control); with ELF1, 1.13 fold enrichment (6-mer frequency, TF over GST control); with EHF it was 1.17 fold enrichment (6-mer frequency, TF over GST control). Further, the binding signal is 1.16 fold enrichment (6-mer frequency, TF over GST control) in the assay with SPI1; 1.27 fold enrichment (6-mer frequency, TF over GST control) with SPIB; 1.26 fold enrichment (6-mer frequency, TF over GST control) in the assay with ELK3.
For the sequence CTCCCA, the binding signal in the assay with FLI1 was 1.47 fold enrichment (6-mer frequency, TF over GST control); with ELK1 it was 1.33 fold enrichment (6-mer frequency, TF over GST control); with GABPA, 1.45 fold enrichment (6-mer frequency, TF over GST control); in the assay with ERG, 1.38 fold enrichment (6-mer frequency, TF over GST control); with ELF1 it was 1.41 fold enrichment (6-mer frequency, TF over GST control); in the assay with EHF, 1.39 fold enrichment (6-mer frequency, TF over GST control). The binding signal with SPI1 was 1.43 fold enrichment (6-mer frequency, TF over GST control); with SPIB it was 1.36 fold enrichment (6-mer frequency, TF over GST control); in the assay with ELK3, 1.34 fold enrichment (6-mer frequency, TF over GST control).
On to AATTTC, for which the binding signal was 1.65 fold enrichment (6-mer frequency, TF over GST control) with FLI1; 1.59 fold enrichment (6-mer frequency, TF over GST control) with ELK1; 1.75 fold enrichment (6-mer frequency, TF over GST control) in the assay with GABPA; 1.94 fold enrichment (6-mer frequency, TF over GST control) in the assay with ERG; 1.6 fold enrichment (6-mer frequency, TF over GST control) with ELF1; 1.77 fold enrichment (6-mer frequency, TF over GST control) with EHF. Moreover, the binding signal in the assay with SPI1 was 1.47 fold enrichment (6-mer frequency, TF over GST control); in the assay with SPIB, 1.85 fold enrichment (6-mer frequency, TF over GST control); with ELK3 it was 1.79 fold enrichment (6-mer frequency, TF over GST control).
For ATTAAT, the binding signal with FLI1 is 1.23 fold enrichment (6-mer frequency, TF over GST control); with ELK1 it was 1.24 fold enrichment (6-mer frequency, TF over GST control); with GABPA it was 1.29 fold enrichment (6-mer frequency, TF over GST control); in the assay with ERG, 1.21 fold enrichment (6-mer frequency, TF over GST control); with ELF1 it was 1.23 fold enrichment (6-mer frequency, TF over GST control); with EHF, 1.2 fold enrichment (6-mer frequency, TF over GST control). For the same sequence, the binding signal was 1.21 fold enrichment (6-mer frequency, TF over GST control) with SPI1; 1.24 fold enrichment (6-mer frequency, TF over GST control) in the assay with SPIB; 1.26 fold enrichment (6-mer frequency, TF over GST control) with ELK3.
Turning to TTTCGT, the binding signal with FLI1 is 1.31 fold enrichment (6-mer frequency, TF over GST control); with ELK1, 1.38 fold enrichment (6-mer frequency, TF over GST control); with GABPA, 1.37 fold enrichment (6-mer frequency, TF over GST control); with ERG, 1.23 fold enrichment (6-mer frequency, TF over GST control); with ELF1, 1.41 fold enrichment (6-mer frequency, TF over GST control); with EHF, 1.46 fold enrichment (6-mer frequency, TF over GST control). In addition, the binding signal is 1.27 fold enrichment (6-mer frequency, TF over GST control) with SPI1; 1.47 fold enrichment (6-mer frequency, TF over GST control) in the assay with SPIB; 1.25 fold enrichment (6-mer frequency, TF over GST control) in the assay with ELK3.
For AACCCG, the binding signal with FLI1 was 1.36 fold enrichment (6-mer frequency, TF over GST control); with ELK1 it was 1.44 fold enrichment (6-mer frequency, TF over GST control); with GABPA, 1.31 fold enrichment (6-mer frequency, TF over GST control); with ERG, 1.46 fold enrichment (6-mer frequency, TF over GST control); with ELF1, 1.5 fold enrichment (6-mer frequency, TF over GST control); with EHF, 1.54 fold enrichment (6-mer frequency, TF over GST control). In addition, the binding signal was 1.36 fold enrichment (6-mer frequency, TF over GST control) in the assay with SPI1; 1.46 fold enrichment (6-mer frequency, TF over GST control) with SPIB; 1.49 fold enrichment (6-mer frequency, TF over GST control) with ELK3.
As for ACTTCA, the binding signal in the assay with FLI1 is 1.43 fold enrichment (6-mer frequency, TF over GST control); in the assay with ELK1 it was 1.41 fold enrichment (6-mer frequency, TF over GST control); in the assay with GABPA, 1.45 fold enrichment (6-mer frequency, TF over GST control); with ERG, 1.4 fold enrichment (6-mer frequency, TF over GST control); with ELF1, 1.42 fold enrichment (6-mer frequency, TF over GST control); with EHF, 1.35 fold enrichment (6-mer frequency, TF over GST control). Besides, the binding signal in the assay with SPI1 is 1.45 fold enrichment (6-mer frequency, TF over GST control); with SPIB, 1.47 fold enrichment (6-mer frequency, TF over GST control); in the assay with ELK3, 1.44 fold enrichment (6-mer frequency, TF over GST control).
With TTCCTA, the binding signal with FLI1 was 1.82 fold enrichment (6-mer frequency, TF over GST control); in the assay with ELK1 it was 1.72 fold enrichment (6-mer frequency, TF over GST control); with GABPA it was 1.55 fold enrichment (6-mer frequency, TF over GST control); in the assay with ERG, 1.78 fold enrichment (6-mer frequency, TF over GST control); with ELF1, 1.63 fold enrichment (6-mer frequency, TF over GST control); with EHF it was 1.59 fold enrichment (6-mer frequency, TF over GST control). Also, the binding signal was 1.7 fold enrichment (6-mer frequency, TF over GST control) with SPI1; 1.93 fold enrichment (6-mer frequency, TF over GST control) in the assay with SPIB; 1.74 fold enrichment (6-mer frequency, TF over GST control) in the assay with ELK3.
On to TGTAAT, for which the binding signal in the assay with FLI1 was 1.27 fold enrichment (6-mer frequency, TF over GST control); with ELK1, 1.2 fold enrichment (6-mer frequency, TF over GST control); with GABPA it was 1.2 fold enrichment (6-mer frequency, TF over GST control); in the assay with ERG, 1.2 fold enrichment (6-mer frequency, TF over GST control); in the assay with ELF1, 1.18 fold enrichment (6-mer frequency, TF over GST control); with EHF it was 1.15 fold enrichment (6-mer frequency, TF over GST control). The binding signal was 1.15 fold enrichment (6-mer frequency, TF over GST control) in the assay with SPI1; 1.25 fold enrichment (6-mer frequency, TF over GST control) in the assay with SPIB; 1.26 fold enrichment (6-mer frequency, TF over GST control) with ELK3.
